Hit rate of the full screen: of about 290,000 compounds, about 3,000 (1%) were called active. This is one part of a sample in which actives are shown more often than they occur. Rule as the data show it: active = inhibition mostly above about 36% (no sharp cut-off); inactive = mostly below about 34%.

The results in this text go back to the GenesisPotency data set.

This assay concerns the target T1, Nucleotide-binding oligomerization domain-containing protein 1, Homo sapiens (UniProt Q9Y239).
T1 sequence (whole entry): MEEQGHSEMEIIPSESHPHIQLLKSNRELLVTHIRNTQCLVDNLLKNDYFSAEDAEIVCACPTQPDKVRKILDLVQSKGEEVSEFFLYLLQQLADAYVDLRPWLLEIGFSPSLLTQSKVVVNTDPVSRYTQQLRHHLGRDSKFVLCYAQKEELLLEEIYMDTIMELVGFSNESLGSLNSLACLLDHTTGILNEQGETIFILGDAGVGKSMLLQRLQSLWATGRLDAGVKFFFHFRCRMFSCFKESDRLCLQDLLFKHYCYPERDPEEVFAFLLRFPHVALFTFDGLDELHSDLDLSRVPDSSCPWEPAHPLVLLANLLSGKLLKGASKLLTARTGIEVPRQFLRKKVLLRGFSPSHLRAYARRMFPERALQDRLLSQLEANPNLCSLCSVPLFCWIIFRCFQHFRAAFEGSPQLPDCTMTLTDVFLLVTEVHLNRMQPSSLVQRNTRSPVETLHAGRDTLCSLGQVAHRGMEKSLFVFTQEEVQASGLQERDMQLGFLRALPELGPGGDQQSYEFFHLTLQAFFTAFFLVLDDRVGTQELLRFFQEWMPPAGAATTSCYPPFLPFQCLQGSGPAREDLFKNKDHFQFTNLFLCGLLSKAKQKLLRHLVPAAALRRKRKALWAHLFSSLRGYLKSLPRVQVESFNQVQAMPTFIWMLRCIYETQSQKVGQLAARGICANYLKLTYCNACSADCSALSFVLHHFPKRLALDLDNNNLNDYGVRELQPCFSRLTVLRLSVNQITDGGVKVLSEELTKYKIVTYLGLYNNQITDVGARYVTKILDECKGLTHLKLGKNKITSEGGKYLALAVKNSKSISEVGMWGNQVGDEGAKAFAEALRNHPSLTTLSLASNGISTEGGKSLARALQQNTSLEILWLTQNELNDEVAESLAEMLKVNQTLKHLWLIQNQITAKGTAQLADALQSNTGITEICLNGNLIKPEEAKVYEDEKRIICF
As to the kind of experiment: NOD1 signaling inhibitors, primary screen, cell-based, luminescence, uHTS (AID 1578).
On to `O=C(Nc1nc(-c2ccccc2)cs1)c1ccccc1NS(=O)(=O)c1ccc(F)cc1`, for which the compound was called active.
As for `COc1cccc(C(=O)Nc2ccc(Oc3cccc(C(F)(F)F)c3)nc2)c1`, the call was active.
`COc1cc(OC)cc(-c2nnc(NC(=O)c3ccc4c(c3)OCCO4)o2)c1`: the outcome was active.
For `O=C(Nc1ccccc1C(=O)O)c1cc(S(=O)(=O)Nc2ccccc2)ccc1Cl`, the compound was called active.
`Cc1ccc(S(=O)(=O)N2CCN(c3ncnc4sccc34)CC2)cc1`: the compound was called active.
Consider `O=C1NC(=O)/C(=C\c2ccccc2Oc2ccc(F)c(F)c2)S1`, for which the result was active.
Consider `CC1CCCCN1S(=O)(=O)c1ccc(C(=O)Nc2nnc(-c3ccccc3Cl)o2)cc1` (stereo not given), for which the compound was called active.
Regarding `COc1ccc(C(=O)N/N=C(\c2ccccc2)c2ccccn2)cc1`, the compound was classed as active.
As for `C/C(=N\NC(=O)Cc1ccc(Cl)cc1)c1ccccn1`, the outcome was active.
With `O=C(NC1CCCCC1)C(c1cccnc1)N(C(=O)CCl)c1ccc(F)cc1` (stereo not given), the outcome was active.
As to `CCC(C)Cn1c([O-])cc2nn(-c3nc4ccccc4s3)c(=O)c-2c1C.[Na+]` (stereo not given), the outcome was active.
Take `Nc1ncc(Br)cc1S(=O)(=O)Nc1cc(C(F)(F)F)cc(C(F)(F)F)c1`: the call was active.
Then `Cc1cccc2cc(/C=N/NC(=O)c3ccccc3O)c(Cl)nc12`, with “active”.
Take `Cc1nc(N2CCC(C(N)=O)CC2)c2c(-c3cccs3)csc2n1`: the outcome was active.
Turning to `COc1cccc2sc(Nc3nc(-c4ccccn4)cs3)nc12`, the compound was classed as active.
As for `N#C/C(=C\c1ccc(O)c([N+](=O)[O-])c1)c1nc2ccccc2s1`, the outcome was active.
For `COc1ccc2c(c1OC)C(=O)OC2Nc1nc(-c2ccccc2)cs1` (stereo not given), the call was active.
For `COc1ccc(C2C(O)C(c3c[nH]c4ccccc34)=NN2C(=O)CCl)cc1` (stereo not given), the compound was classed as active.
With `COc1ccc(Cc2nc3ccc(C(=O)N4CCN(C)C(C)C4)cc3o2)cc1OC` (stereo not given), the result was active.
With `COC(=O)Cc1[nH]n(-c2nc3ccccc3s2)c(=O)c1C(C)=Nc1ccc(C)cc1`, the call was active.
`CN1C(=O)/C(=C/c2ccccc2Cl)Sc2ccc(C(=O)N3CCCC3)cc21`: the call was active.
For `COc1ccc(-c2cn[nH]c2-c2ccc(OC)cc2O)cc1`, the compound was classed as active.
Turning to `COc1ccc2cc3c(N)nn(C(=O)c4cccc(F)c4)c3nc2c1`, the call was active.
Consider `Cc1ccc(C)c(OCC(=O)Nc2nc3ccc([N+](=O)[O-])cc3s2)c1C`, for which the compound was called active.
As to `C=CCn1c(Oc2ccc(C(=O)OC)cc2)nc2c1c(=O)n(C)c(=O)n2C`, the result was active.
In the case of `COc1ccc2[nH]cc(C(=O)CCl)c2c1`, the call was active.
As to `CC1(C)N=C(N)N=C(N)N1c1ccc(OCCCOc2ccccc2)c(Cl)c1.CCS(=O)(=O)O`, the compound was classed as active.
Take `O=C(CNC(=O)OCc1ccccc1)Oc1cc2oc(=O)cc(-c3ccccc3)c2cc1Cl`: the compound was called active.
Next, `Cc1nc2sc(C(N)=O)c(N)c2c2c1CCCC2`: “active”; `CC[C@@]1(O)C(=O)OCc2c1cc1n(c2=O)Cc2cc3c(N)cccc3nc2-1`: “active”.
Take `O=C(c1ccccc1)c1nn(-c2ccc(Cl)cc2)c(=O)cc1C(F)(F)F`: the compound was classed as active.
Regarding `CCc1ccc(N(CC)c2ncnc3nc[nH]c23)cc1`, the compound was called active.
Turning to `Cc1ccc(C(=O)OCn2ncc(Cl)c(Cl)c2=O)cc1`, the call was active.
In the case of `CCN(c1ccccc1)S(=O)(=O)c1ccc(NC(=S)NC(=O)c2cccs2)cc1`, the compound was called active.
With `COc1ccc(-c2csc3ncnc(NCCCO)c23)cc1`, the compound was classed as active.
For the compound `COc1cccc(-c2coc3c(C)c4oc(=O)c(CCC(=O)O)c(C)c4cc23)c1`, the result was active.
Take `C=CCSc1nsc(NC(=O)Nc2cccc(C(C)=O)c2)n1`: the outcome was active.
Consider `O=C(/C(=C/c1ccc(Cl)cc1)c1nc2ccccc2[nH]1)c1ccccc1`, for which the compound was classed as active.
Turning to `N=C1S/C(=C\c2ccc(-c3cccc(Cl)c3)o2)C(=O)N1c1nccs1`, the outcome was active.
`C/C(=N\NC(=O)c1cc(-c2cccs2)nc2ccccc12)c1ccccn1`: the compound was called active.
Consider `COc1ccc(NC(=O)/C(Cl)=C(/Cl)S(=O)(=O)Cc2ccc(C)cc2)cn1`, for which the call was active.
Regarding `O=C(Nc1cc(C(F)(F)F)cc(C(F)(F)F)c1)Nc1cnn(-c2ccc([N+](=O)[O-])cc2)c1C(F)(F)F`, the compound was called active.
Take `O=C(NCc1cccnc1)/C(=C\c1ccc(-c2ccc(Cl)c(Cl)c2)o1)S(=O)(=O)c1ccccc1`: the compound was called active.
With `Cn1cc(C(=O)CCl)c2ccccc21`, the outcome was active.
Take `Cc1ccc(NC(=O)c2ccccc2NS(=O)(=O)c2ccc(Cl)s2)cc1`: the compound was called active.
Turning to `COc1ccc2cc(C(N)=O)c(=Nc3ccc(C)cc3)oc2c1`, the outcome was active.
Take `Cc1ccccc1N(Cc1cc(=O)[nH]c2ccccc12)C(=O)CCl`: the call was active.
Then `Cc1ccc(Cl)c(NC(=O)COC(=O)c2ccccc2C(=O)c2ccc(Cl)c([N+](=O)[O-])c2)c1Cl`, with “active”; and `Cn1cc([N+](=O)[O-])c(C(=O)Nc2cc(Oc3ccccc3)cc([N+](=O)[O-])c2)n1`, with “active”; and `COc1cccc(NC(=O)Nc2nc(-c3ccc(OC)c(OC)c3)cs2)c1`, with “active”.
Then `c1cc(-c2nnc3sc(C4CCCCC4)nn23)ccn1`, with “active”; and `COC(=O)c1cccc2c1-c1ccccc1/C2=N/O`, with “active”; and `O=c1cc(C(F)(F)F)[nH]c2ccc(OC(F)(F)F)cc12`, with “active”.
In the case of `O=C(Nc1cccc(S(=O)(=O)N2CCCCC2)c1)c1ccccc1NS(=O)(=O)c1ccc(F)cc1`, the compound was called active.
On to `c1ccc(CNc2ncnc3ccccc23)cc1`, for which the result was inactive.
`O=[N+]([O-])c1ccc(Sc2cccc3cccnc23)c([N+](=O)[O-])c1`: the call was active.
As for `COc1ccc(Cc2[nH]n3c(=O)c(Cl)c(C)nc3c2-c2ccccc2)cc1`, the compound was called active.
Take `COc1ccc(S(=O)(=O)Nc2ccccc2C(=O)Nc2nc(-c3ccc(F)cc3)cs2)cc1OC`: the compound was classed as active.
Then `O=C(Nc1nnc(-c2ccc3c(c2)OCCO3)o1)c1ccc(Cc2ccccc2)cc1`, with “active”; and `COc1ccc(-c2cc(C(F)(F)F)nc(S(C)(=O)=O)n2)cc1OC`, with “active”.
Next, `O=C(Nc1ccc(CN2CCOCC2)cc1)c1ccc(-c2ccc(Cl)cc2Cl)o1`: “active”; `O=C(NCc1cccnc1)/C(=C\c1ccc(-c2cccc(Cl)c2)o1)S(=O)(=O)c1ccccc1`: “active”; `O=[N+]([O-])c1ccc(Oc2ccc(F)cc2)c2ccncc12`: “active”.
As for `C/C(=N\NC(=O)c1ccccc1Cl)c1ccccn1`, the result was active.
With `CCOC(=O)/C=C/S(=O)(=O)c1ccc(NC(C)=O)cc1`, the call was active.
Take `Cc1nn(-c2ccccc2)c(Cl)c1CN(C(=O)CCl)c1ccc(Cl)cc1`: the result was active.
Then `Cc1c(CCC(=O)O)c(=O)oc2cc(OCc3ccccc3Br)ccc12`, with “active”; and `CC(=O)c1ccc(N2CCN(S(=O)(=O)c3ccc4c(c3)CC(C)N4C(C)=O)CC2)cc1` (stereo not given), with “active”.
Next, `CCC1Sc2ccc(S(=O)(=O)Nc3ccc(OC)c(OC)c3)cc2NC1=O` (stereo not given): “active”; `CC(C)(C)OC(=O)NCC(=O)Oc1cc2oc(=O)cc(-c3ccccc3)c2cc1Cl`: “active”.
In the case of `CCOC(=O)C1=C(C)N=c2s/c(=C/c3cccc([N+](=O)[O-])c3O)c(=O)n2C1c1ccccc1` (stereo not given), the call was active.
For the compound `CCOc1cccc(-c2c(C(=O)N/N=C(\C)c3ccccn3)nnn2-c2nonc2N)c1`, the call was active.
As to `Cc1c(CCC(=O)O)c(=O)oc2cc3oc4c(c3cc12)CCCC4`, the compound was called active.
With `COc1ccc(NC(=O)/C(Cl)=C(/Cl)S(=O)Cc2ccc(Cl)cc2)cn1` (stereo not given), the compound was classed as active.
Turning to `CCc1ccc(CN(C)C(=O)c2cc(COc3cccc4cnccc34)on2)cc1`, the call was active.
